# TRHR agonist: activates the human TRH receptor | P34981 | TRHR cells, calcium flux fluo-8, FDSS agonist mode | activation, % at 2 µM | actives 0.18% (n = 360,000) | AID 493084; also: 0% is about no effect
# Target sequence (P34981 whole entry, looked up): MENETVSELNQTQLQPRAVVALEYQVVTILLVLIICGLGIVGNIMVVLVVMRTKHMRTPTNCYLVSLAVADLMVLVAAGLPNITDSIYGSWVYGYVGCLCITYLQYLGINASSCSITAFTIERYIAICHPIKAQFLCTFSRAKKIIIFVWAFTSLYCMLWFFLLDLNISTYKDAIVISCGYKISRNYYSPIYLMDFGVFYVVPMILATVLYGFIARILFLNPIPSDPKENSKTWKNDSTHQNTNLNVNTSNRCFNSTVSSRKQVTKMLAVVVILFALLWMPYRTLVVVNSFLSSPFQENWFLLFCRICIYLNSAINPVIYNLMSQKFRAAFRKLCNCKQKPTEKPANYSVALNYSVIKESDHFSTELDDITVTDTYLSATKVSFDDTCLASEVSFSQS
#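 In this calcium-flux screen, cells bearing human TRHR are dye-loaded with fluo-8, baselined for 10 cycles, then exposed to library compounds; positive kinetic calcium responses during the agonist phase mark hits, with TRH as control.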
# TRHR PAM: TRH receptor (human) allosteric enhancement; AID 493056; actives 0.66% (n = 360,000); TRHR cells, fluo-8 calcium fluorescence, EC20 TRH enhancement; enhancement, % at 2 µM; P34981; in the data active = enhancement above about 30%; also: 0% is about no effect
#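 TRHR-expressing cells loaded with fluo-8 calcium dye were read kinetically (ex 480/em 530) during compound addition, then stimulated with an EC20 of TRH (10 nM final). Enhancement of the Gq-mediated intracellular calcium response was scored.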
# D1 potentiator: potentiators of human D1 dopamine receptor. P21728. HEK293 TREx D1 cells, calcium flux, dopamine EC20 potentiation. potentiation, % at 10 µM. actives 0.036% (n = 360,000). AID 504651; in the data active = potentiation above about 30%; also: 0% is about no effect
# D1 antagonist: human D1 dopamine receptor antagonism; HEK293 TREx D1 cells, calcium flux, dopamine EC80; hits give low values; activity change, negative = inhibition, % at 10 µM; actives 3.2% (n = 360,000); AID 504652; in the data active = activity change below about -30%; also: % is scaled to controls: 0 for no effect and ±100 for the full control effect
#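 Calcium flux readout: force-coupled, inducible Hek293 Trex D1 line, cells induced overnight at 30 C with tetracycline, dye-loaded 30–90 min at RT. Antagonism scored against EC80 dopamine challenge given 180 s after compound.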
# D1 ag: human D1 receptor agonism; actives 1% (n = 360,000); P21728; AID 504660; HEK293 T-REx D1 cells, calcium flux, agonist mode; activation, % at 2 µM; also: 0% is about no effect
#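 Tetracycline-induced HEK293 TREx D1 cells, force-coupled to calcium signalling, were dye-loaded with a no-wash calcium kit. Compound was pin-added after a 10 s baseline. Fluorescence was read kinetically at 1 cycle/s for 180 s, with calcium rises flagged as agonism.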
# The depositor's hits bear a star; ! = a repeat was not active. Shown are actives, neighbours in structure and some others; about 4.6% of the full set was active somewhere. Rule as the data show it, unless noted: active = activation above about 30%; inactive = the rest.
SMILES,TRHR agonist,TRHR PAM,D1 potentiator,D1 antagonist,D1 ag
CCSC1=NCCN1S(=O)(=O)c1ccc2ccccc2c1,-0.7,-7.2,-2.6,-30.5*,0.6
COc1ccc(N2CCN(CCCNC(=O)c3cnn(-c4ccc(F)cc4)c3-n3cccc3)CC2)cc1,-0.7,1.2,-0.6,-16.6,41.4*
CC(C)CN(CC(C)C)S(=O)(=O)c1ccc(C(=O)Nc2sc3c(c2C(N)=O)CCN(C(C)C)C3)cc1,17.8,8.6,-1.9,28.5,53.9*
COc1ccc(-c2noc(CSc3nnc(-c4ccc(Cl)cc4)n3C)n2)cc1OC,-0.6,-0.3,-3.4,-31.0*,-0.9
CC(=O)Nc1ccc(S(=O)(=O)N(C)C2CCN(C)CC2)cc1,0.5,-3.6,-2.3,-1.6,3.0
COc1ccc(C2=Nc3ccc(OC(F)(F)F)cc3NC(c3cccnc3)=N2)cc1,-2.5,-0.7,-0.8,2.7,-1.1
O=C(NCCNC1CCC(c2ccccc2)CC1)c1ccc(F)cc1 (configuration not stated),2.2,2.5,-9.9,-36.9*,51.9*
CCCN(CCC)CC(O)Cn1cc(/C=C/C(=O)c2cccs2)c2ccccc21 (configuration not stated),8.4,8.6,-6.3,-20.9,93.8*
C=CCc1cc(OC)ccc1OCC(O)CN1CCN(c2ccc(OC)cc2)CC1 (configuration not stated),-0.2,6.5,-2.6,-7.0,5.9
COc1cc(/C=C/C(=O)OCC(=O)Nc2cc(S(=O)(=O)N(C)C)ccc2Cl)ccc1O,-1.6,-1.8,-3.0,5.9,6.8
CCOc1ccc(N2C(=O)CC(NC3CCN(C(=O)c4cccc(Cl)c4)CC3)C2=O)cc1 (configuration not stated),-0.5,-2.8,-0.3,-0.2,6.2
COC(=O)c1c(C)[nH]c(C=Nc2ccc(OC)cc2)c1C,0.2,37.8*,-0.1,3.9,0.2
CCSc1ncc(Cl)c(C(=O)Nc2ccc(S(=O)(=O)N(C)c3ccccc3)cc2)n1,0.9,-3.2,0.2,1.9,7.7
Nc1c(C(=O)Nc2nccs2)sc2nc(-c3cccs3)cc(C(F)(F)F)c12,-0.7,28.1,-0.3,5.0,115.6*
Nc1ccc2nc(CCc3ccccc3)[nH]c2c1,-0.2,4.7,-5.8,-17.8,2.8
O=C(NCCCN1CCN(c2ccc(F)cc2)CC1)Nc1ccccc1Cl,-0.9,1.7,-0.3,-67.2*,43.5*
CCc1cc2c(=O)oc(-c3ccccc3F)nc2s1,0.8,37.0*,-5.2,13.3,0.5
CCCC(NC(=S)NCC1CCCO1)C12CC3CC(CC(C3)C1)C2 (configuration not stated),0.2,-17.3,-0.2,2.0,1.0
CN1CCN(c2ccc(Cl)cc2NC(=O)c2ccc([N+](=O)[O-])cc2)CC1,0.1,8.5,-15.3,-85.0*,5.9
Cc1ccc(C)c(Nc2nn3c(=O)c4ccc(C(=O)N(C)Cc5ccccc5)cc4nc3s2)c1,-0.4,-2.1,-3.1,-25.7,-0.8
C/C(=N\NC(=O)c1cccc(N/N=C(\C)c2ccccc2)c1)c1ccccc1,2.0,-9.8,-13.5,-11.7,-0.8
COC(=O)c1ccccc1NC(=O)Cn1c(=O)n(CCCC(=O)NCCc2ccc(OC)c(OC)c2)c(=O)c2ccccc21,-1.0,-4.2,-0.9,-31.9*,-1.5
CCOC(=O)c1c(C)oc2nc(C)nc(N3CCN(c4cccc(C(F)(F)F)c4)CC3)c12,0.2,15.2,4.2,2.4,3.6
Cc1ccc(Nc2nc(-c3ccc(F)cc3)cs2)nc1,2.3,2.2,-5.8,-36.8*,2.4
COc1cc(NC(=O)CCN2CCN(c3ccccc3)CC2)cc(OC)c1,0.1,-0.9,-3.0,2.3,3.1
CN(CC(=O)Nc1cc(S(=O)(=O)N2CCCCCC2)ccc1Cl)Cc1ccc2c(c1)OCO2,2.2,3.0,-3.3,3.2,6.1
COc1ccc2[nH]cc(CCNC(=O)Nc3ccccc3)c2c1,4.2,-5.1,-7.5,-34.3*!,3.8
Cc1[nH]c2ccccc2c1/C=N/NC(=O)c1cccs1,0.1,2.2,0.5,-12.7,0.2
Cc1ccc(S(=O)(=O)NCCCC(=O)O)cc1,0.4,19.2,2.0,-32.0*,0.1
CCOc1ccc(NC(=O)NCc2cccn2C)cc1,0.1,-8.2,-6.3,-42.4*,-0.2

# High-throughput results: PubChem, National Center for Advancing Translational Sciences (NCATS)
